GLP1R inv ag – GLP-1 receptor (human) inverse agonism; P43220; HEK293 GLP-1R CRE-luciferase, luminescence, 24 h; GLP-1R form is constitutively active; Potency, µM (doses to about 38.3 µM), inactives show at the top dose activity change, negative = inhibition, usual class: inhibitors; actives 1.6% (n = 410,000); AID 624417; also: potency is read from the fitted curve at half-maximal effect; % is scaled to controls: 0 for no effect and ±100 for the full control effect; nearly all actives have a fitted effect of over 55% in size
Target sequence (P43220 whole entry, looked up): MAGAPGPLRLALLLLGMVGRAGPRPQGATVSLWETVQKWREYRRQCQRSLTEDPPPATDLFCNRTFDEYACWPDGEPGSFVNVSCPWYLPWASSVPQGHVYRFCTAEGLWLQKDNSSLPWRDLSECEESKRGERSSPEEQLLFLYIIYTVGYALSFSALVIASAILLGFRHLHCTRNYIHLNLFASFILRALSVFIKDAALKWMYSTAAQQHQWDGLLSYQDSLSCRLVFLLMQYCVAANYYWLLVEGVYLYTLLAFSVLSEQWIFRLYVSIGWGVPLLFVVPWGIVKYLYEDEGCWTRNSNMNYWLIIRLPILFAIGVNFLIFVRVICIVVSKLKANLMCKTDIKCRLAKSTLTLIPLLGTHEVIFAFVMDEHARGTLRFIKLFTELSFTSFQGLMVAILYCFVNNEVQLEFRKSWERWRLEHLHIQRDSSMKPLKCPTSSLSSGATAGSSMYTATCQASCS
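Inverse agonism was detected as reduced cAMP-driven luciferase luminescence after 24 h compound treatment. The cells were HEK293 clones expressing constitutively active human GLP-1R with the reporter. Reporter-only and GPR119 cell lines served as counterscreen controls.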
GLS inh – blocks human kidney-isoform glutaminase activity; GLS enzymatic activity, qHTS titration; AID 624170; Potency, µM (series often up to 45.5 µM), for the others: at the highest dose activity change, negative = inhibition, usual class: inhibitors; O94925; actives 0.21% (n = 410,000); also: potency is read from the fitted curve at half-maximal effect; % is scaled to controls: 0 for no effect and ±100 for the full control effect
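Two-point fluorescence kinetic (t0, 30 min RT) for hKGA; glutamate detected via glutamate oxidase–HRP–Amplex Red. Substrate: 1 mM L-glutamine solution; buffer 45 mM KH2PO4, pH 8.2.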
hERG WT inh – inhibitors of human wildtype KCNH2 potassium channel | Q12809 | U2OS, BacMam KCNH2, thallium flux FluxOr; stronger effect = lower value | activity change, % at 1.84 µM | actives 0.37% (n = 340,000) | AID 720551;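 active = maximum activity change below -70%; inconclusive = maximum activity change between -70% and -50%; inactive = maximum activity change above -50%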; also: % is scaled to controls: 0 for no effect and ±100 for the full control effect
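U2OS cells transduced with wild-type KCNH2 virus are loaded with FluxOr dye for 45 min, and thallium flux is measured in kinetic reads before and after stimulation buffer. Rate constants are normalized to DMSO controls.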
KCNH2 3.1 block – blocks the human KCNH2 3.1 channel isoform. U2OS KCNH2 3.1, thallium flux FluxOr; stronger effect = lower value. activity change, % (tested at about 1.8 µM). actives 0.95% (n = 340,000);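 active = maximum activity change below -70%; inconclusive = maximum activity change from -70% to -50%; inactive = maximum activity change above -50%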;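 also: thallium influx rate constant from kinetic fluorescence after stimulation buffer; % is scaled to controls: 0 for no effect and ±100 for the full control effect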
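We transduce U2OS cells with the mutant 3.1 virus, culture them overnight, load FluxOr with Red40 quencher for 45 min, then add stimulation buffer and read kinetically for 2 min to derive a normalized rate constant.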
GLP1R cytotox – cytotoxic in the GLP-1 receptor inverse agonist counter-screen; AID 624418; actives 0.13% (n = 410,000); HEK293 cAMP-luciferase reporter cells, luminescence, 24 h; Potency, µM (doses to about 38.3 µM), for inactives: top-dose activity change, negative = inhibition, usual class: inhibitors;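 also: loss of luciferase light is scored as toxicity; potency is read from the fitted curve at half-maximal effect; % is scaled to controls: 0 for no effect and ±100 for the full control effect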
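MLSMR compounds, 24 hr on cells at 37 deg C/5% CO2; luminescence after luciferase reagent (12 min RT). Inhibition counted as the undesired cytotoxic outcome.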
GLP-1R agonist – GLP-1 receptor (human) agonism. actives 0.007% (n = 380,000). AID 624172. P43220. Potency, µM (doses to about 45.6 µM), for the others: at the highest dose activation, actives largely listed as activators. HEK293 GLP-1R CRE-luciferase, luminescence, 4-6 h; cells express a hypersensitive GLP-1R form; also: potency is read from the fitted curve at half-maximal effect; % of control where 0% means no effect
Active calls of the source: *; [ ] = remark or other dose. A selection: hits, their analogues and other compounds. The true share with any hit is near 2.8%. Unless noted, calls follow the shape of the dose curve; as a rule, active = well fitted curve in the direction sought with a large enough effect; inconclusive = small, poorly fitted or top-dose-only effect, or another doubt; inactive = no such curve, though single readings can be large; an effect the other way counts as inactive or inconclusive.

`CCOC(=O)c1c(CN2CCN(C)CC2)n(-c2ccccc2)c2cc(Br)c(O)cc12` gave GLP1R inv ag inconclusive, GLS inh 2%, hERG WT inh 0, KCNH2 3.1 block 19, GLP1R cytotox 13% and GLP-1R agonist 4%.
O=C(Nc1cccc(-c2cccc(Cl)c2)c1)C1CCN(Cc2ccc(CO)o2)CC1 was read as GLP1R inv ag 3.5µM*, GLS inh 0%, hERG WT inh 17, KCNH2 3.1 block inconclusive, GLP1R cytotox inconclusive and GLP-1R agonist 6%.
For Cc1ccc(S(=O)(=O)NC(CCC(N)=O)C(=O)NCc2ccc3c(c2)OCO3)c(C)c1 (centres undefined) the results were GLP1R inv ag -4%, GLS inh -6%, hERG WT inh 4, KCNH2 3.1 block 13, GLP1R cytotox -14% and GLP-1R agonist 6%.
For CCOC(=O)COc1ccc(S(=O)(=O)N2CCN(c3ccccc3F)CC2)cc1 the results were GLP1R inv ag -14%, GLS inh 8%, hERG WT inh -4, KCNH2 3.1 block 3, GLP1R cytotox 1% and GLP-1R agonist 1%.
CC(=O)Nc1ccc(S(=O)(=O)Oc2cccc(/C=C3\SC(N)=NC3=O)c2)cc1 was read as GLP1R inv ag -22%[7.66 µM], GLS inh 18µM*, hERG WT inh 1, KCNH2 3.1 block 1, GLP1R cytotox -17%[7.66 µM] and GLP-1R agonist 0%.
`S=C(NCCc1ccc(Cl)cc1)Nc1ccc(Cl)cc1Cl` gave GLP1R inv ag 10µM*, GLS inh -6%, hERG WT inh 12, KCNH2 3.1 block -15, GLP1R cytotox inconclusive and GLP-1R agonist -4%.
For C/C(=N\Nc1ncnc2sc(C)c(C)c12)c1ccccn1 the results were GLP1R inv ag inconclusive, GLS inh -1%, hERG WT inh -73*, KCNH2 3.1 block -8, GLP1R cytotox 192% and GLP-1R agonist 4%.
Screening Cc1nnc2c3ccccc3c(-c3ccc(O)cc3)nn12 returned GLP1R inv ag 35%, GLS inh 19%, hERG WT inh -12, KCNH2 3.1 block 2, GLP1R cytotox 50% and GLP-1R agonist 10%.
`Cc1sc2ncnc(N/N=C/c3cccc(O)c3)c2c1C` gave GLP1R inv ag 16%, GLS inh inconclusive, hERG WT inh -11, KCNH2 3.1 block 9, GLP1R cytotox 17% and GLP-1R agonist 24%.
`CON(C)S(=O)(=O)c1cccc(C(=O)Oc2ccc(N(C)S(=O)(=O)c3ccccc3)cc2)c1` gave GLP1R inv ag 9%, GLS inh 3%, hERG WT inh -4, KCNH2 3.1 block 8, GLP1R cytotox 4% and GLP-1R agonist 0%.
Screening COc1cc(OC)cc(C(=O)Nc2nc(CC(=O)NCc3ccc(F)cc3)cs2)c1 returned GLP1R inv ag 7.1µM*, GLS inh 4%, hERG WT inh -8, KCNH2 3.1 block 2, GLP1R cytotox inconclusive and GLP-1R agonist 1%.
For COc1cccc(NC(=O)NCCCN2CCN(c3ccc(F)cc3)CC2)c1 the results were GLP1R inv ag inconclusive, GLS inh 27%, hERG WT inh -38, KCNH2 3.1 block -82*, GLP1R cytotox 6% and GLP-1R agonist -5%.
Cc1ccc2cc3c(N)nn(C(=O)c4cccc(F)c4)c3nc2c1 was read as GLP1R inv ag 8%, GLS inh -1% and GLP1R cytotox 1%.
`COc1cc(C(=O)O)c2c(c1C)OC(=O)c1c(C)cc(O)c(C=O)c1O2` gave GLP1R inv ag -1%, GLS inh 5.6µM*, hERG WT inh -1, KCNH2 3.1 block 4, GLP1R cytotox -7% and GLP-1R agonist -5%.
Cc1ccc(C)c(N(C)C(=O)c2cn(C)c(=O)c3ccccc23)c1 was read as GLP1R inv ag 6.3µM*, GLS inh 9% and GLP1R cytotox 28%.
Screening CCCNc1ncnc2c1c(-c1ccccc1)cn2-c1ccccc1 returned GLP1R inv ag 10µM*, GLS inh -6% and GLP1R cytotox -4%.
Screening O=C(/C=C/c1ccc(Cl)cc1Cl)N1CCN(c2ccccc2[N+](=O)[O-])CC1 returned GLP1R inv ag 14%, GLS inh 21%, hERG WT inh inconclusive, KCNH2 3.1 block -95*, GLP1R cytotox 6% and GLP-1R agonist 12%.
COc1cc(/C=C2\SC(=S)N(Nc3ccccc3)C2=O)ccc1O was read as GLP1R inv ag inconclusive, GLS inh -14%, hERG WT inh -9, KCNH2 3.1 block 6, GLP1R cytotox 10µM* and GLP-1R agonist -1%.
Cc1ccc(C)c(OCC(=O)Nc2ccc3c(c2)OCO3)c1C was read as GLP1R inv ag 7.9µM*, GLS inh 0%, hERG WT inh -2, KCNH2 3.1 block -9, GLP1R cytotox inconclusive and GLP-1R agonist 7%.
For Cc1ccc(C(=O)N(CCN2CCCCC2)CC2CCCN(C3CCCC3)C2)s1 (centres undefined) the results were GLP1R inv ag 8.9µM*, GLS inh -3%, hERG WT inh 22, KCNH2 3.1 block 21, GLP1R cytotox inconclusive and GLP-1R agonist 45%.
For O=C(CN1CCN(Cc2ccccc2)CC1)Nc1ccc(Br)cc1 the results were GLP1R inv ag inconclusive, GLS inh 4%, hERG WT inh -33, KCNH2 3.1 block -84*, GLP1R cytotox -3% and GLP-1R agonist 8%.
Screening COc1ccccc1N1CCN(c2nc3ccccc3nc2C(C#N)C(=O)OC(C)C)CC1 (centres undefined) returned GLP1R inv ag 11µM*, GLS inh -4%, hERG WT inh 5, KCNH2 3.1 block -44, GLP1R cytotox -23% and GLP-1R agonist -5%.
Screening Cn1c(CNC(=O)CNS(=O)(=O)c2ccc(F)cc2F)cc(=O)n(C)c1=O returned GLP1R inv ag 10%, GLS inh -7%, hERG WT inh inconclusive, KCNH2 3.1 block -8, GLP1R cytotox 3% and GLP-1R agonist -4%.
Screening COc1ccc(Nc2oc(-c3ccccc3)nc2C#N)cc1 returned GLP1R inv ag 78%, GLS inh 1%, hERG WT inh -16, KCNH2 3.1 block -6, GLP1R cytotox 3% and GLP-1R agonist inconclusive.
OC(COCc1cccs1)CN1CCN(c2ccccc2Cl)CC1 (centres undefined) was read as GLP1R inv ag -23%, GLS inh 8%, hERG WT inh 7, KCNH2 3.1 block -83*, GLP1R cytotox -3% and GLP-1R agonist -2%.
COc1ccc(N2CC(O)(c3ccc(F)cc3)[N+]3=C2CCCC3)cc1 (centres undefined) was read as GLP1R inv ag 6%[0.307 µM], GLS inh 2%, hERG WT inh 4, KCNH2 3.1 block -16, GLP1R cytotox 1%[0.307 µM] and GLP-1R agonist -6%.
